Compound activity as filed in PubChem.
Myeloid diff MLP – induction of myeloid progenitor differentiation, primary screen, cell-based, flow cytometry, MLPCN library. ER-HoxA9 myeloid progenitors, lysozyme-GFP differentiation. calls only at 10 µM. 360,000 compounds, 1% hits;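 active = normalized GFP-positive differentiation at or above the plate's own cutoff, the solvent-only control mean plus 3 SD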;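 note: cells exposed to compound for four days before flow analysis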
DAGLB inhibitor – DAGLB lipase inhibitors, primary screen, biochemical, fluorescence, HTS. Diacylglycerol lipase-beta (Homo sapiens), Q8NCG7. HEK293T DAGLB membrane lysate, EnzChek fluorogenic substrate. inhibition, % at 5.17 µM. 340,000 compounds, 0.059% hits. AID 504411, 2011; in the data active = inhibition above about 34%;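 note: 0% = enzyme with vehicle and 100% = wells lacking enzyme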
Cardio protect – cardioprotection against H2O2-induced cell death, primary screen, uHTS, H9c2 cells, ATPLite luminescence. H9c2 cardiomyocytes, H2O2 injury protection, 2 h. protection from H2O2 cell death, % at 20 µM. 360,000 compounds, 0.63% hits. AID 588492, 2011;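 active = compounds giving at least 50% protection of heart cells from peroxide-induced death in the single-dose screen, raw or plate-pattern-corrected value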;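 note: 0% = DMSO wells with peroxide and 100% = DMSO wells without peroxide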
HGIII-sPLA2 inh – human group III sPLA2 inhibitors, primary screen, biochemical, QFRET, BODIPY PC-A2 liposome substrate; 370,000 compounds, 0.56% hits; AID 743126, 2013; Group 3 secretory phospholipase A2 (Homo sapiens), Q9NZ20; inhibition, % at 12.2 µM; QFRET BODIPY PC-A2 liposome hydrolysis, fluorescence;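 active = inhibition above mean plus 3 SD of compounds lying within the high and low control bounds, cut at about 19% in these data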;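 note: 0% = median of test compound wells and 100% = no enzyme DMSO wells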
Rtt109 HAT inh – inhibitors of C. albicans Rtt109/Vps75 HAT, primary screen, biochemical, ThioGlo CoA-SH fluorescence, plate reader | purified Rtt109/Vps75, 4 h | inhibition, % at 34.9 µM | 330,000 compounds, 0.16% hits | AID 540336, 2011;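 active = inhibition of at least 50% in every replicate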
ABHD5-PLIN5 inh – ABHD5-PLIN5 interaction inhibitors, primary screen, cell lysate, split luciferase complementation, luminescence; AID 602281, 2012; inhibition, % at 4 µM; Split G. princeps luciferase complementation, 4 h; 360,000 compounds, 0.78% hits;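 active = inhibition above the mean inhibition across every tested compound plus 3 SD, cut at about 22% in these data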;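 note: 0% = DMSO only wells and the 100% control is not disclosed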
sPLA2 confirm – human group III sPLA2 inhibitors, confirmation, biochemical, QFRET, triplicate; shares compounds with HGIII-sPLA2 inh; 2,000 compounds, 34% hits; inhibition, % at 12.2 µM; recombinant hGIII-sPLA2, BODIPY PC-A2 QFRET fluorescence;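 active = mean inhibition across triplicates above the hit cutoff set in the earlier primary screen, cut at about 19% in these data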;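 note: 0% = enzyme with DMSO and 100% = DMSO wells lacking enzyme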
BODIPY interf – 535nm fluorescence optical interference, confirmation, artefact control for HGIII-sPLA2 inhibitor project, biochemical, QFRET. inhibition, % at 12.2 µM. BODIPY FL product fluorescence interference. 2,000 compounds, 8.5% hits. shares compounds with HGIII-sPLA2 inh. AID 743282, 2014;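 active = average inhibition above the solvent-only control mean plus 3 SD, cut at about 6% in these data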;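 note: 0% = DMSO with substrate plus product and 100% = DMSO with substrate alone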
Active calls of the source: *. The list is not random: actives were taken first. Their share in the collection is about 2.9%.

COc1ccc(-c2ccc(C(=O)NCCN(C)C)c3occc23)c(C)c1 was read as Myeloid diff MLP inactive, Cardio protect 7, HGIII-sPLA2 inh -18 and ABHD5-PLIN5 inh -1.
For O=C(CON=C1c2ccccc2-c2ccccc21)NC12CC3CC(CC(C3)C1)C2 the results were Myeloid diff MLP inactive, DAGLB inhibitor -13, Cardio protect -2, HGIII-sPLA2 inh -5, Rtt109 HAT inh -1 and ABHD5-PLIN5 inh 2.
`COCCN(C(=O)COC(=O)c1cccnc1SC)c1c(N)n(Cc2ccccc2)c(=O)[nH]c1=O` gave DAGLB inhibitor -2, Cardio protect -4, HGIII-sPLA2 inh -8, Rtt109 HAT inh 0 and ABHD5-PLIN5 inh 3.
`Cc1ccccc1CSCC(=O)NNC(=S)NCC1CCCO1` (stereo unspecified) gave Myeloid diff MLP inactive, DAGLB inhibitor 0, Cardio protect -3, HGIII-sPLA2 inh 24*, Rtt109 HAT inh -11, ABHD5-PLIN5 inh -3, sPLA2 confirm 19 and BODIPY interf 4.
`O=C1CN(C(=O)c2ccccc2Cl)c2ccccc2N1` gave Myeloid diff MLP inactive, DAGLB inhibitor -2, Cardio protect 9, HGIII-sPLA2 inh 21*, Rtt109 HAT inh -1, ABHD5-PLIN5 inh 2, sPLA2 confirm -3 and BODIPY interf -2.
`CCCC(=O)NC(c1ccc(OC)cc1)c1ccc2cccnc2c1O` (stereo unspecified) gave Myeloid diff MLP inconclusive, DAGLB inhibitor 16, Cardio protect 32, HGIII-sPLA2 inh 24*, Rtt109 HAT inh 8, ABHD5-PLIN5 inh 8, sPLA2 confirm 15 and BODIPY interf -9.
For Cc1ccc(NC(=O)COC(=O)c2nn(C)cc2Cl)cc1 the results were Myeloid diff MLP inactive, DAGLB inhibitor 0, Cardio protect -6, HGIII-sPLA2 inh -1, Rtt109 HAT inh 3 and ABHD5-PLIN5 inh 7.
C(=N\Nc1nc2ccccc2[nH]1)/c1cccc2cccnc12 was read as DAGLB inhibitor 8, Cardio protect -15, HGIII-sPLA2 inh 37*, Rtt109 HAT inh 12, ABHD5-PLIN5 inh -3, sPLA2 confirm 19 and BODIPY interf 2.
CCOc1ccc2nc(N3CCC(C(=O)N4CCN(C(=O)c5ccco5)CC4)CC3)sc2c1 was read as Myeloid diff MLP inactive, DAGLB inhibitor 0, Cardio protect -27, Rtt109 HAT inh 9 and ABHD5-PLIN5 inh 3.
Screening O=C(O)c1ccccc1C(=O)Nc1ccc(Nc2ccc([N+](=O)[O-])cc2[N+](=O)[O-])cc1 returned Myeloid diff MLP inactive, DAGLB inhibitor 21, Cardio protect -4, HGIII-sPLA2 inh 22*, ABHD5-PLIN5 inh 0, sPLA2 confirm 18 and BODIPY interf -2.
`CCOC(=O)C1(CC2CC2)CCN(C(=O)c2cc(C3CC3)nc3ccccc23)CC1` gave Myeloid diff MLP inactive, DAGLB inhibitor -8, Cardio protect 11, HGIII-sPLA2 inh -11, Rtt109 HAT inh 0 and ABHD5-PLIN5 inh 9.
For Nc1ccc(/C=C/C(=O)c2cccs2)cc1 the results were Myeloid diff MLP inactive, DAGLB inhibitor -8, Cardio protect -10, HGIII-sPLA2 inh -1, Rtt109 HAT inh -3 and ABHD5-PLIN5 inh 13.
Screening COc1ccc2nc(NC(=O)CN3C(=O)NC4(CCCC4)C3=O)sc2c1 returned Myeloid diff MLP inactive, DAGLB inhibitor -1, Cardio protect -7, HGIII-sPLA2 inh 7, Rtt109 HAT inh 1 and ABHD5-PLIN5 inh 0.
CCCNC(=O)COC(=O)c1cc2c(=O)n3ccccc3nc2s1 was read as Myeloid diff MLP inactive, DAGLB inhibitor 0, Cardio protect 2, HGIII-sPLA2 inh 19*, Rtt109 HAT inh -44, ABHD5-PLIN5 inh -1, sPLA2 confirm -4 and BODIPY interf -4.
`CC(C)C(N)c1csc(Nc2ccc(C(F)(F)F)cn2)n1` (stereo unspecified) gave Myeloid diff MLP inactive, Cardio protect 1, HGIII-sPLA2 inh 23*, ABHD5-PLIN5 inh -4, sPLA2 confirm 12 and BODIPY interf -10.
Screening N#Cc1ccc(C=NN2CCCCCC2)cc1 returned Myeloid diff MLP inactive, DAGLB inhibitor -5, Cardio protect -5, HGIII-sPLA2 inh 21*, Rtt109 HAT inh 0, ABHD5-PLIN5 inh -3, sPLA2 confirm 23* and BODIPY interf 2.
Screening COc1ccc(/C=C/C(=O)c2cc(F)ccc2OC(=O)c2ccccc2)cc1OC returned DAGLB inhibitor -1, Cardio protect 0, HGIII-sPLA2 inh -9, Rtt109 HAT inh -9 and ABHD5-PLIN5 inh 14.
Screening CCOC(=O)N1CCN(CC(=O)Nc2ccc([N+](=O)[O-])cc2C(=O)Nc2ccccc2F)CC1 returned Myeloid diff MLP inactive, DAGLB inhibitor 2, Cardio protect 42, HGIII-sPLA2 inh 0, Rtt109 HAT inh 18 and ABHD5-PLIN5 inh -5.
O=C(Nc1cccnc1N1CCOCC1)c1cccs1 was read as Myeloid diff MLP inactive, DAGLB inhibitor 0, Cardio protect 7, HGIII-sPLA2 inh 22*, Rtt109 HAT inh -23, ABHD5-PLIN5 inh 10, sPLA2 confirm 0 and BODIPY interf -5.
Cc1ccc(NC(=S)NNC(=O)c2cnccn2)cc1 was read as HGIII-sPLA2 inh 30*, sPLA2 confirm 27* and BODIPY interf 0.
`CCCN(CCC)C(=O)c1oc2ccccc2c1NC(=O)Cc1cccc(OC)c1` gave Myeloid diff MLP inactive, DAGLB inhibitor -14, Cardio protect -4, HGIII-sPLA2 inh 20*, Rtt109 HAT inh -4, ABHD5-PLIN5 inh -1, sPLA2 confirm -2 and BODIPY interf -19.
